# In PubChem BioAssay (NCI):
# About 83,000 compounds went through this panel and 20% of them were active in at least one assay; those are over-represented in the sample as a whole.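 96-well plates, one dose, 48 hours. Percent growth reported; active if below 10.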 A number with no mark means an inactive call. The source made the active and inactive calls.
# Experiments:
# Experiment in all cases: NCI-60 one-dose screen, 48 h (100 = growth as untreated, 0 = no growth, -100 = all killed)
# Details in all cases: 10 µM unless noted
# [1] = system: NCI-H23 lung
# [2] = system: NCI-H226 lung
# [3] = system: HOP-62 NSCLC
# [4] = system: NCI-H460 lung
# [5] = system: HOP-92 NSCLC
# [6] = system: NCI-H522 lung
# [7] = system: A549/ATCC NSCLC
# [8] = system: 786-0 renal
# [9] = system: COLO 205 colon
# [10] = system: DU-145 prostate
# [11] = system: K-562 leukemia
# [12] = system: MALME-3M melanoma
# [13] = system: MDA-MB-231 breast
# [14] = system: RXF 393 renal
# [15] = system: SF-268 CNS
# [16] = system: SF-295 CNS
# [17] = system: SF-539 CNS
# [18] = system: UACC-257 melanoma
# [19] = system: M14 melanoma
# [20] = system: NCI-H322M lung
Structure (SMILES),growth [1],growth [2],growth [3],growth [4],growth [5],growth [6],growth [7],growth [8],growth [9],growth [10],growth [11],growth [12],growth [13],growth [14],growth [15],growth [16],growth [17],growth [18],growth [19],growth [20]
Cc1oc(-c2ccc(Cl)cc2Cl)cc1C(=O)Nc1nccs1,87.4%,62.6%,85.4%,60.7%,110%,89.7%,51.8%,90.7%,87.9%,104%,95.1%,85.1%,83.2%,88.2%,100%,87%,95.9%,114%,99.5%,
COc1ccc(/C=C\c2cc(OC)c(OC)c(OC)c2)cc1OC(=O)c1cccc(Cn2cc(CCOC(=O)[C@H](N)Cc3cn(C)c4ccccc34)nn2)c1,29.6%,19.8%,44.3%,1.11% (active),61.6%,18.9%,19.7%,15.7%,-54.5% (active),-8.08% (active),4.84% (active),65.4%,42.8%,34.9%,23.1%,14.2%,-13.6% (active),68.2%,9.47% (active),
COc1ccc(C(=O)c2sc3nc4c(c(-c5cccnc5)c3c2N)CCCC4)cc1OC,97.7%,86.3%,80.7%,77.4%,-11.7% (active),83%,82.2%,87.5%,94.6%,91.4%,15.2%,83.5%,38.3%,51%,64.9%,93.2%,73.4%,98.3%,118%,
C=C1C(=O)O[C@H]2[C@H]1CC/C(C=Nc1ccc(C(F)(F)F)cc1N)=C\CC[C@@]1(C)O[C@@H]21,12.4%,42.5%,47.6%,15.3%,,-56.6% (active),59.7%,25%,-74.3% (active),17.4%,,-13.3% (active),-26.4% (active),-35.5% (active),23.7%,45.4%,-7.2% (active),13%,5.33% (active),54%
COc1cccc(NC(=O)c2sc3nc(C)c(C(C)=O)cc3c2N)c1,65.5%,83.7%,44.7%,10.8%,,40.1%,20.5%,58.5%,-1.6% (active),23.3%,,71.2%,58.5%,51.6%,69.8%,29.9%,32%,60.1%,23.7%,45.5%
O=C(Cn1cccc(Nc2ccccc2)c1=O)Nc1ccccc1,113%,103%,105%,106%,97%,110%,106%,106%,107%,111%,108%,,108%,100%,107%,106%,97.1%,99.6%,102%,
CSc1ccc(SC2c3ccc(C)cc3Oc3nc(N)c(C#N)c(N)c32)cc1 (stereo not given),-74.2% (active),-88.7% (active),-27.8% (active),-72.5% (active),-67.6% (active),-91.1% (active),0.603% (active),-96.6% (active),-76.7% (active),-88.7% (active),,-94% (active),-90.5% (active),-70.2% (active),-26.1% (active),15.3%,-86.7% (active),-76.3% (active),-81.6% (active),
Cc1cc2nc(NC(=O)CN3CCN(CCN4C(=O)c5cccc6cccc(c56)C4=O)CC3)sc2cc1C,89%,89.2%,94.9%,91.7%,74.9%,87.3%,70.3%,82.8%,99.6%,91.7%,,89.5%,92.4%,87.5%,86.3%,91.2%,80.9%,99.2%,94.3%,
CCc1c(Nc2ccccc2C)nc(N)[nH]c1=O,117%,103%,100%,108%,93.7%,99%,114%,109%,109%,111%,,102%,114%,112%,101%,105%,103%,115%,106%,
Cn1ncc2c(=O)nc3c(-c4ccccc4)n[nH]n3c21,101%,91.9%,95.5%,103%,116%,73.2%,101%,99.9%,119%,101%,119%,98.6%,102%,121%,101%,84.5%,96.2%,98.7%,104%,
O=C1/C(=C/c2ccccc2O)N=C2SCCCN12,80.9%,97.2%,88.4%,103%,80.9%,79.7%,101%,98.8%,99.9%,103%,,95.1%,78.8%,112%,99.5%,98.6%,95.4%,103%,102%,
CC(C)CSc1nc(N)nc2c1ncn2C1OC(CO)C(O)C1O (stereo not given),106%,101%,95.2%,104%,147%,92.6%,102%,121%,101%,115%,,99.5%,104%,98.7%,99.9%,72.3%,94.7%,104%,116%,
CCCCC/C(C=C(C#N)C#N)=C/c1ccccc1,68.9%,116%,106%,37.4%,112%,-10.1% (active),61.6%,87%,86.5%,71.3%,42.2%,95.4%,77.7%,,81.7%,84.4%,92.3%,54%,73%,
O=c1ccccc(-c2ccc(-c3ccco3)cc2)c1O,19.1%,21.7%,6.97% (active),2.15% (active),60.1%,27.3%,13.3%,10.6%,26.3%,19.7%,,15.1%,40.2%,43.9%,11%,20.5%,-2.44% (active),0.169% (active),-2.99% (active),
CCOc1ccc(-n2nc(C(=O)Nc3cc(OC)c(OC)c(OC)c3)nc2-c2cc(OC)c(OC)c(OC)c2)cc1,85%,78.1%,95.7%,92.1%,69.9%,65.9%,86.9%,77.1%,80.3%,99.1%,,85.2%,50.5%,83.8%,92.1%,95.9%,87.8%,93.1%,91.5%,
Cc1cc(N2CCCC2)nc(NC2CCCC(Nc3ccnc4cc(Cl)ccc34)C2)n1 (stereo not given),-41.4% (active),-56.2% (active),-84.4% (active),-66.3% (active),-82.7% (active),-76.3% (active),-88.6% (active),-91.1% (active),-90.7% (active),-21.8% (active),,-80.4% (active),-77% (active),-84.5% (active),-36.7% (active),-80.8% (active),-92.5% (active),-84.3% (active),-83.6% (active),
O=C(/C=C/c1ccc(C(F)(F)F)cc1)Nc1ccc(C=C2c3ccccc3C(=O)c3ccccc32)cc1,49.2%,67.8%,78.8%,62.3%,55.6%,20.8%,44.6%,62.1%,66.5%,72.4%,,76.6%,77.3%,68.4%,67.3%,59.2%,83.5%,35.1%,59.1%,
